Results published in PubChem BioAssay.
Active and inactive are the calls of the source.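 Rule for the calls, unless noted: active = normalized viability below 100% at a tested concentration; inactive = the rest.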

Legend:
[1] = ovarian cancer cell viability with rucaparib, profiling panel, oncology-focused library, rucaparib conditional (AID 1508598); conditions: patient-derived ovarian cancer cells, CellTiter-Glo viability, 144 h, stronger effect = lower value
[2] = kinase inhibitors against Plasmodium liver-stage infection, cell-based, known kinase inhibitor set, luminescence, hepatoma host viability (AID 624392; call rule not given here;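 note: infected cells incubated roughly two days before readout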); conditions: Plasmodium liver stage in hepatoma cells, luciferase luminescence, concentration not given here; liver cell % of control: measured here: host liver cell viability; parasite % of control: stronger effect = lower value
[3] = modulators of glucocorticoid suppression of NF-kB, cell-based, luciferase, IL-1B stimulus, dexamethasone (AID 624486; call rule not given here;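 for percent of negative control (+Dex): 100% = mean signal of vehicle control wells on the plate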); conditions: NF-kB luciferase reporter, IL-1B + dexamethasone, luminescence; percent of negative control (+Dex): actives lie on both sides, concentration not given here; z-score: measured here: IL-1B alone, no Dex
[4] = kinase inhibitors altering Pseudomonas killing of worms, whole organism (AID 651566; call rule not given here;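 note: tested at 14 µM; sign flipped so higher z means a lower ratio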); conditions: C. elegans killed by P. aeruginosa, survival ratio
[5] = activators of macrophage pro-inflammatory response, cell-based, murine, luminescence (AID 652131; call rule not given here); conditions: murine macrophage pro-inflammatory reporter, stronger effect = higher value
[6] = survival rescue of mitochondrial mutant cells in low glucose, primary screen, MELAS cybrids, Rieske KO mouse fibroblasts, CellTiter-Glo (AID 1508586;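 active = mean z-score across replicates of 1.96 or higher in either the MELAS or the Rieske mutant cell line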;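 note: z relative to plate mean and SD of compound and empty wells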)
[7] = at 0.000305 µM, OCI-C5x cells, with rucaparib 10 µM, 100% = cells with rucaparib alone
[8] = at 0.000305 µM, OCI-C5x cells, without rucaparib
[9] = at 0.000305 µM, OCI-P5x cells, with rucaparib 20 µM, 100% = cells with rucaparib alone
[10] = at 0.000305 µM, OCI-P5x cells, without rucaparib
[11] = at 0.00122 µM, OCI-C5x cells, with rucaparib 10 µM, 100% = cells with rucaparib alone
[12] = at 0.00122 µM, OCI-C5x cells, without rucaparib
[13] = at 0.00122 µM, OCI-P5x cells, with rucaparib 20 µM, 100% = cells with rucaparib alone
[14] = at 0.00122 µM, OCI-P5x cells, without rucaparib
[15] = at 0.00488 µM, OCI-C5x cells, with rucaparib 10 µM, 100% = cells with rucaparib alone
[16] = at 0.00488 µM, OCI-C5x cells, without rucaparib
[17] = at 0.00488 µM, OCI-P5x cells, with rucaparib 20 µM, 100% = cells with rucaparib alone
[18] = at 0.00488 µM, OCI-P5x cells, without rucaparib
[19] = at 0.0195 µM, OCI-C5x cells, with rucaparib 10 µM, 100% = cells with rucaparib alone
[20] = at 0.0195 µM, OCI-C5x cells, without rucaparib
[21] = at 0.0195 µM, OCI-P5x cells, with rucaparib 20 µM, 100% = cells with rucaparib alone
[22] = at 0.0195 µM, OCI-P5x cells, without rucaparib
[23] = at 0.0781 µM, OCI-C5x cells, with rucaparib 10 µM, 100% = cells with rucaparib alone
[24] = at 0.0781 µM, OCI-C5x cells, without rucaparib
[25] = at 0.0781 µM, OCI-P5x cells, with rucaparib 20 µM, 100% = cells with rucaparib alone
[26] = at 0.0781 µM, OCI-P5x cells, without rucaparib
[27] = at 0.313 µM, OCI-C5x cells, with rucaparib 10 µM, 100% = cells with rucaparib alone
[28] = at 0.313 µM, OCI-C5x cells, without rucaparib
[29] = at 0.313 µM, OCI-P5x cells, with rucaparib 20 µM, 100% = cells with rucaparib alone
[30] = at 0.313 µM, OCI-P5x cells, without rucaparib
[31] = at 1.25 µM, OCI-C5x cells, with rucaparib 10 µM, 100% = cells with rucaparib alone
[32] = at 1.25 µM, OCI-C5x cells, without rucaparib
[33] = at 1.25 µM, OCI-P5x cells, with rucaparib 20 µM, 100% = cells with rucaparib alone
[34] = at 1.25 µM, OCI-P5x cells, without rucaparib
[35] = at 5 µM, OCI-C5x cells, with rucaparib 10 µM, 100% = cells with rucaparib alone
[36] = at 5 µM, OCI-C5x cells, without rucaparib
[37] = at 5 µM, OCI-P5x cells, with rucaparib 20 µM, 100% = cells with rucaparib alone
[38] = at 5 µM, OCI-P5x cells, without rucaparib
[39] = MELAS cybrid survival, CellTiter-Glo 48 h, stronger effect = higher value
[40] = Rieske KO mouse fibroblast survival, CellTiter-Glo 72 h

CC[C@]1(O)C[C@@H]2CN(CCc3c([nH]c4ccccc34)[C@@](C(=O)OC)(c3cc4c(cc3OC)N(C=O)[C@H]3[C@@](O)(C(=O)OC)[C@H](OC(C)=O)[C@]5(CC)C=CCN6CC[C@@]43[C@@H]65)C2)C1
active: viability [1, 9] 91.7% | viability [1, 10] 90.9% | viability [1, 13] 73.6% | viability [1, 14] 31.5% | viability [1, 15] 66.7% | viability [1, 16] 41.5% | viability [1, 17] 51% | viability [1, 18] 17.7% | viability [1, 19] 44.5% | viability [1, 20] 29% | viability [1, 21] 57.9% | viability [1, 22] 14.5% | viability [1, 23] 36.6% | viability [1, 24] 24% | viability [1, 25] 49.3% | viability [1, 26] 12.1% | viability [1, 27] 34% | viability [1, 28] 23.4% | viability [1, 29] 49.8% | viability [1, 30] 10.9% | viability [1, 31] 33.5% | viability [1, 32] 23.5% | viability [1, 33] 44.2% | viability [1, 34] 12.2% | viability [1, 35] 34.1% | viability [1, 36] 22.9% | viability [1, 37] 43% | viability [1, 38] 11.8%
inactive: viability [1, 7] 113% | viability [1, 8] 110% | viability [1, 11] 106% | viability [1, 12] 106%

CO[C@H]1/C=C\C=C(\C)C(=O)NC2=CC(=O)C(NCCN(C)C)=C(C[C@@H](C)C[C@H](OC)[C@H](O)[C@@H](C)/C=C(\C)[C@@H]1OC(N)=O)C2=O
active: viability [1, 20] 82.9% | viability [1, 21] 50.4% | viability [1, 22] 17.3% | viability [1, 23] 91.8% | viability [1, 24] 27.4% | viability [1, 25] 17.4% | viability [1, 26] 9.22% | viability [1, 27] 26.5% | viability [1, 28] 10.1% | viability [1, 29] 7.13% | viability [1, 30] 5.68% | viability [1, 31] 7.91% | viability [1, 32] 4.98% | viability [1, 33] 6.01% | viability [1, 34] 3.54% | viability [1, 35] 8.19% | viability [1, 36] 4.12% | viability [1, 37] 4.71% | viability [1, 38] 2.66%
inactive: viability [1, 7] 108% | viability [1, 8] 108% | viability [1, 9] 120% | viability [1, 10] 116% | viability [1, 11] 109% | viability [1, 12] 109% | viability [1, 13] 114% | viability [1, 14] 114% | viability [1, 15] 107% | viability [1, 16] 107% | viability [1, 17] 117% | viability [1, 18] 117% | viability [1, 19] 118%

O=C(/C=C/c1ccc2ccccc2n1)c1ccncc1
active: viability [1, 9] 96% | viability [1, 10] 84.9% | viability [1, 13] 99.6% | viability [1, 14] 91.2% | viability [1, 17] 70.3% | viability [1, 18] 17.7% | viability [1, 21] 56.8% | viability [1, 22] 13.9% | viability [1, 25] 51.3% | viability [1, 26] 15.5% | viability [1, 29] 54.4% | viability [1, 30] 13.6% | viability [1, 33] 34.2% | viability [1, 35] 3.77% | viability [1, 37] 16.9%
inactive: viability [1, 7] 108% | viability [1, 8] 116% | viability [1, 11] 121% | viability [1, 12] 120% | viability [1, 15] 119% | viability [1, 16] 119% | viability [1, 19] 122% | viability [1, 20] 130% | viability [1, 23] 119% | viability [1, 24] 116% | viability [1, 27] 120% | viability [1, 28] 112% | viability [1, 31] 113% | viability [1, 32] 124% | viability [1, 34] 111% | viability [1, 36] 128% | viability [1, 38] 109%

NC(=O)c1cccc(Nc2nccc(Nc3cccc4[nH]ncc34)n2)c1
75%: liver cell % of control [2]
inactive: parasite % of control [2] 429% | percent of negative control (+Dex) [3] 95.5% | z-score [4] -0.905 | z-score [5] 1.14 | z-score [6, 39] 0.00705
0.725: z-score [3]
-0.0979: z-score [6, 40]

COc1cc2ncn(-c3cc(OCc4ccccc4Cl)c(C(N)=O)s3)c2cc1OC
147%: liver cell % of control [2]
inactive: parasite % of control [2] 37.4% | percent of negative control (+Dex) [3] 112% | z-score [4] -0.73 | z-score [5] -0.517 | z-score [6, 39] 0.0989
0.395: z-score [3]
-0.32: z-score [6, 40]

CC1(C)O[C@@H]2C[C@H]3[C@@H]4CCC5=CC(=O)C=C[C@]5(C)[C@]4(F)[C@H](O)C[C@]3(C)[C@@]2(C(=O)CO)O1
active: viability [1, 9] 97.2% | viability [1, 17] 96.8% | viability [1, 21] 92.8% | viability [1, 25] 92.1% | viability [1, 29] 90.6% | viability [1, 33] 84% | viability [1, 34] 97.8% | viability [1, 36] 99.9% | viability [1, 37] 78.5% | viability [1, 38] 90.4%
inactive: viability [1, 7] 108% | viability [1, 8] 124% | viability [1, 10] 122% | viability [1, 11] 116% | viability [1, 12] 123% | viability [1, 13] 101% | viability [1, 14] 116% | viability [1, 15] 106% | viability [1, 16] 117% | viability [1, 18] 110% | viability [1, 19] 105% | viability [1, 20] 122% | viability [1, 22] 107% | viability [1, 23] 108% | viability [1, 24] 120% | viability [1, 26] 110% | viability [1, 27] 105% | viability [1, 28] 114% | viability [1, 30] 106% | viability [1, 31] 109% | viability [1, 32] 108% | viability [1, 35] 109%
